The results in this text go back to PubChem BioAssay (EPA / NIEHS).

What all share (conditions): mRNA level, 48 h; actives raise or lower the signal
Read-out in assay [1]: ABC Transporter (ABCB11), ABCB11 (gene 8647)
The assay can be described thus: LTEA_HepaRG_ABCB11: Life Technologies and Expression Analysis (LTEA) Assay for ABC Transporter (ABCB11) using HepaRG (AID 2283463). Summed up:
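ABCB11 transcript levels are read by Fluidigm TaqMan qRT-PCR after 48 h chemical treatment of human HepaRG cells. Concentrations span 100 uM downward in half-log steps with 0.5% DMSO; gain or loss is fitted against DMSO controls.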

Read-out in assay [2]: ABC Transporter (ABCC2), ABCC2 (gene 1244)
Put plainly: LTEA_HepaRG_ABCC2: Life Technologies and Expression Analysis (LTEA) Assay for ABC Transporter (ABCC2) using HepaRG (AID 2283464). The method, boiled down:
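qRT-PCR (TaqMan, Fluidigm array) read-out of ABCC2 mRNA, normalized to three housekeeping genes. Differentiated HepaRG cells were treated 48 h in serum-free induction medium with 8-point half-log series from 100 uM in 0.5% DMSO; curves fitted bidirectionally relative to DMSO.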

Read-out in assay [3]: Broad substrate specificity ATP-binding cassette transporter ABCG2 (Homo sapiens) (UniProt Q9UNQ0)
Put plainly: LTEA_HepaRG_ABCG2: Life Technologies and Expression Analysis (LTEA) Assay for ABC Transporter (ABCG2) using HepaRG (AID 2283465). Summed up:
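Read-out is ABCG2 mRNA induction or loss quantified by qRT-PCR after 48 h chemical treatment of human HepaRG cells, normalized to three housekeeping genes. Concentrations reached 100 uM top in half-log steps; fitting was bidirectional against 0.5% DMSO.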

Read-out in assay [4]: ATP-citrate lyase (ACLY), ACLY (gene 47)
Put plainly: LTEA_HepaRG_ACLY: Life Technologies and Expression Analysis (LTEA) Assay for ATP-citrate lyase (ACLY) using HepaRG (AID 2283466). The method, boiled down:
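HepaRG, 48 h exposure, 8-pt half-log dilutions (top 100 uM), 0.5% DMSO. Readout: ACLY mRNA, TaqMan qRT-PCR, housekeeping-normalized (ACTB/GAPDH/POLR2A). Bidirectional curve fit vs DMSO.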

Read-out in assay [5]: Peroxisomal acyl-coenzyme A oxidase 1 (ACOX1) gene, ACOX1 (gene 51)
Put plainly: LTEA_HepaRG_ACOX1: Life Technologies and Expression Analysis (LTEA) Assay for Peroxisomal acyl-coenzyme A oxidase 1 (ACOX1) gene using HepaRG (AID 2283467). Summed up: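 Measured by qRT-PCR against three housekeeping genes: ACOX1 transcript change in human HepaRG cells after 48 h dosing. Concentrations ran up to 100 uM in half-log steps. Curves were fitted bidirectionally relative to 0.5% DMSO.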

Read-out in assay [6]: Alkaline Phosphatase, Placental (ALPP) gene, ALPP (gene 250)
The assay can be described thus: LTEA_HepaRG_ALPP: Life Technologies and Expression Analysis (LTEA) Assay for Alkaline Phosphatase, Placental (ALPP) gene using HepaRG (AID 2283468). The method, boiled down:
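qRT-PCR readout of ALPP mRNA (Fluidigm TaqMan), normalized to ACTB/GAPDH/POLR2A, after 48 h chemical exposure of HepaRG cells; 8-point half-log series, top 100 uM, 0.5% DMSO vehicle. Bidirectional curve fit versus DMSO baseline.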

Read-out in assay [7]: Bcl-2 (BAD) gene, BAD (gene 572)
Put plainly: LTEA_HepaRG_BAD: Life Technologies and Expression Analysis (LTEA) Assay for Bcl-2 (BAD) gene using HepaRG (AID 2283469). Summed up: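 BAD transcript change, measured by qRT-PCR against three housekeeping genes and fitted in both directions relative to 0.5% DMSO, after 48 h chemical treatment of human HepaRG liver cells at concentrations up to 100 uM.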

Read-out in assay [8]: Bcl-2 (BAX) gene, BAX (gene 581)
The assay can be described thus: LTEA_HepaRG_BAX: Life Technologies and Expression Analysis (LTEA) Assay for Bcl-2 (BAX) gene using HepaRG (AID 2283470). Summed up: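 Concentration-response endpoint fitted in both directions relative to 0.5% DMSO vehicle. Human HepaRG cultures receive test chemicals for 48 h at up to 100 uM; BAX mRNA is quantified by qRT-PCR against housekeeping genes.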

Read-out in assay [9]: adenosine kinase (ADK) gene, ADK (gene 132)
The assay can be described thus: LTEA_HepaRG_ADK: Life Technologies and Expression Analysis (LTEA) Assay for adenosine kinase (ADK) gene using HepaRG (AID 2283471). Summed up: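 HepaRG (human liver), 48 h chemical exposure, 8-pt half-log series, top 100 uM, 0.5% DMSO vehicle. Readout: ADK mRNA by qRT-PCR vs housekeeping genes; bidirectional curve fit relative to DMSO baseline.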

Read-out in assay [10]: Alpha-fetoprotein (AFP) gene, AFP (gene 174)
Put plainly: LTEA_HepaRG_AFP: Life Technologies and Expression Analysis (LTEA) Assay for Alpha-fetoprotein (AFP) gene using HepaRG (AID 2283472). The method, boiled down:
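After a 48 h plating period, cells are moved to serum-free induction medium and dosed in duplicate (100 uM maximum, half-log dilutions, 0.5% DMSO) for another 48 h. Total RNA goes to TaqMan qRT-PCR; AFP signal is housekeeping-normalized.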

Read-out in a further assay: BCL2L11 (gene 10018)
The assay can be described thus: LTEA_HepaRG_BCL2L11: Life Technologies and Expression Analysis (LTEA) Assay for Bcl-2 (BCL2L11) gene using HepaRG (AID 2283473). Summed up: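 HepaRG, 48 h exposure, 8-pt half-log series from 100 uM in 0.5% DMSO, duplicates; qRT-PCR (Fluidigm TaqMan) for BCL2L11, housekeeping-normalized; bidirectional curve fit relative to DMSO baseline.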

Read-out in assay [11]: Apolipoprotein A-V (APOA5) gene, APOA5 (gene 116519)
Put plainly: LTEA_HepaRG_APOA5: Life Technologies and Expression Analysis (LTEA) Assay for Apolipoprotein A-V (APOA5) gene using HepaRG (AID 2283474). Summed up:
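HepaRG, 48 h chemical exposure in serum-free induction medium, 8-pt half-log series (top 100 uM), 0.5% DMSO vehicle, duplicates. Readout: APOA5 mRNA by qRT-PCR, housekeeping-normalized; bidirectional fit vs DMSO baseline.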

Read-out in assay [12]: Apoptosis regulator Bcl-2 (Homo sapiens) (UniProt P10415)
The assay can be described thus: LTEA_HepaRG_BCL2: Life Technologies and Expression Analysis (LTEA) Assay for Bcl-2 gene using HepaRG (AID 2283475). The method, boiled down:
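Expression change of BCL2 mRNA in HepaRG after 48 h dosing, quantified by TaqMan qRT-PCR against three endogenous controls. Concentration-response used eight points up to 100 uM, vehicle 0.5% DMSO.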

Read-out in assay [13]: Bcl-2 (BID) gene, BID (gene 637)
The assay can be described thus: LTEA_HepaRG_BID: Life Technologies and Expression Analysis (LTEA) Assay for Bcl-2 (BID) gene using HepaRG (AID 2283476). The method, boiled down: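 Gain or loss of BID expression is fitted relative to 0.5% DMSO vehicle. Human HepaRG liver cells received a 48 h chemical exposure over an eight-point concentration range.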

Read-out in the next assay: Caspase-3 (Homo sapiens) (UniProt P42574)
Put plainly: LTEA_HepaRG_CASP3: Life Technologies and Expression Analysis (LTEA) Assay for cysteine-aspartic acid protease (CASP3) using HepaRG (AID 2283477). Summed up:
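HepaRG, 48 h exposure, 8 conc. (top 100 uM, half-log steps, duplicate), 0.5% DMSO vehicle; qRT-PCR of CASP3 transcript, housekeeping-normalised (ACTB/GAPDH/POLR2A); bidirectional curve fit vs DMSO baseline.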

Read-out in assay [14]: Cytochrome P450 (CYP24A1), CYP24A1 (gene 1591)
Put plainly: LTEA_HepaRG_CYP24A1: Life Technologies and Expression Analysis (LTEA) Assay for Cytochrome P450 (CYP24A1) using HepaRG (AID 2283478). The method, boiled down:
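qRT-PCR read-out: CYP24A1 transcript levels normalized to three housekeeping genes, bidirectional curve fits against 0.5% DMSO baseline. Human HepaRG cells treated 48 h with chemicals at eight concentrations from 100 uM in half-log steps.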

Read-out in assay [15]: Cytochrome P450 (CYP1A2), CYP1A2 (gene 1544)
Put plainly: LTEA_HepaRG_CYP1A2: Life Technologies and Expression Analysis (LTEA) Assay for Cytochrome P450 (CYP1A2) using HepaRG (AID 2283479). Summed up:
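HepaRG, 48 h exposure, top 100 uM, half-log 8-pt, 0.5% DMSO vehicle, duplicates. Readout: TaqMan qRT-PCR of CYP1A2 mRNA, housekeeping-normalized (ACTB/GAPDH/POLR2A). Gain/loss fit relative to DMSO baseline.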

Read-out in assay [16]: cysteine-aspartic acid protease (CASP8), CASP8 (gene 841)
The assay can be described thus: LTEA_HepaRG_CASP8: Life Technologies and Expression Analysis (LTEA) Assay for cysteine-aspartic acid protease (CASP8) using HepaRG (AID 2283480). The method, boiled down:
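HepaRG, 48 h exposure, duplicate wells; 8 conc, half-log from 100 uM, 0.5% DMSO. Serum-free induction medium. CASP8 mRNA by TaqMan qRT-PCR, norm. ACTB/GAPDH/POLR2A; gain/loss fitted vs DMSO.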

Read-out in assay [17]: Cytochrome P450 (CYP2B6), CYP2B6 (gene 1555)
The assay can be described thus: LTEA_HepaRG_CYP2B6: Life Technologies and Expression Analysis (LTEA) Assay for Cytochrome P450 (CYP2B6) using HepaRG (AID 2283481). Summed up:
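Read-out is CYP2B6 mRNA by TaqMan qRT-PCR, normalized to three housekeeping genes and fitted bidirectionally against 0.5% DMSO baseline. Human HepaRG cells received test chemicals for 48 h, top concentration 100 uM, half-log dilutions.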

Read-out in assay [18]: Cytochrome P450 2C19 (Homo sapiens) (UniProt P33261)
The assay can be described thus: LTEA_HepaRG_CYP2C19: Life Technologies and Expression Analysis (LTEA) Assay for CYP2C19 using HepaRG (AID 2283482). The method, boiled down: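 HepaRG, 48 h chemical exposure, 8-pt half-log series from 100 uM in 0.5% DMSO, duplicates. Readout: CYP2C19 mRNA by TaqMan qRT-PCR, housekeeping-normalized. Bidirectional fit vs DMSO baseline; phenobarbital 1mM as induction control.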

The source made the active and inactive calls. Rule for the calls: active = hit-call score of the fitted dose curve at least 0.9, where 1 is the maximum; inactive = score below 0.9.

Sequence of Caspase-3 (Homo sapiens) (P42574 whole entry, looked up): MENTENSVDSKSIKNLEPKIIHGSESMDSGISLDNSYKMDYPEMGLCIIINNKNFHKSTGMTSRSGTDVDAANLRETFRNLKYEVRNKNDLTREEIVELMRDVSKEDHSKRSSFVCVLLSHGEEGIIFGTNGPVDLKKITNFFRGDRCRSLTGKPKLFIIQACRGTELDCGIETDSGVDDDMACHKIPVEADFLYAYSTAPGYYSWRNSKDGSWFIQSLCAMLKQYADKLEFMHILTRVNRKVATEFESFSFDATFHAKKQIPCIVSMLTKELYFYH
Sequence of Cytochrome P450 2C19 (Homo sapiens) (P33261 whole entry, looked up): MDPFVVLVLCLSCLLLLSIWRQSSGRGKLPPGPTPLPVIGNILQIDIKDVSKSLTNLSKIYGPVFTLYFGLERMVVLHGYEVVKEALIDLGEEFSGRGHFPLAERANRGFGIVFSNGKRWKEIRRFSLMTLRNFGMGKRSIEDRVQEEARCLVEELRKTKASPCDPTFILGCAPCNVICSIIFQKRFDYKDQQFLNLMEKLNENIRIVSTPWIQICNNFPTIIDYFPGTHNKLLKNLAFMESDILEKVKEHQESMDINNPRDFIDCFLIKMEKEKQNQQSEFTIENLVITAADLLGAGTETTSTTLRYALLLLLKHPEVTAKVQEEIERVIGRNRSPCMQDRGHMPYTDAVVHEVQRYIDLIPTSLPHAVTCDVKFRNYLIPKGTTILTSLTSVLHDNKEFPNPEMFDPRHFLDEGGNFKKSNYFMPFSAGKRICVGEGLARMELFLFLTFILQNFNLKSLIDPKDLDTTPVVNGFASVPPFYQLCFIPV
Sequence of Apoptosis regulator Bcl-2 (Homo sapiens) (P10415 whole entry, looked up): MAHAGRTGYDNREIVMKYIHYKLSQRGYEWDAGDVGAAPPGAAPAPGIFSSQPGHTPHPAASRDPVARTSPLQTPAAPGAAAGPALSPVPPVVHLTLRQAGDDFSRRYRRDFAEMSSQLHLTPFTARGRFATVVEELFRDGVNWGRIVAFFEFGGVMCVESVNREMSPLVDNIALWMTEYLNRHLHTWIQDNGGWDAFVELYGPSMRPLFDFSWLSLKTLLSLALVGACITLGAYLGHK
Sequence of Broad substrate specificity ATP-binding cassette transporter ABCG2 (Homo sapiens) (Q9UNQ0 whole entry, looked up): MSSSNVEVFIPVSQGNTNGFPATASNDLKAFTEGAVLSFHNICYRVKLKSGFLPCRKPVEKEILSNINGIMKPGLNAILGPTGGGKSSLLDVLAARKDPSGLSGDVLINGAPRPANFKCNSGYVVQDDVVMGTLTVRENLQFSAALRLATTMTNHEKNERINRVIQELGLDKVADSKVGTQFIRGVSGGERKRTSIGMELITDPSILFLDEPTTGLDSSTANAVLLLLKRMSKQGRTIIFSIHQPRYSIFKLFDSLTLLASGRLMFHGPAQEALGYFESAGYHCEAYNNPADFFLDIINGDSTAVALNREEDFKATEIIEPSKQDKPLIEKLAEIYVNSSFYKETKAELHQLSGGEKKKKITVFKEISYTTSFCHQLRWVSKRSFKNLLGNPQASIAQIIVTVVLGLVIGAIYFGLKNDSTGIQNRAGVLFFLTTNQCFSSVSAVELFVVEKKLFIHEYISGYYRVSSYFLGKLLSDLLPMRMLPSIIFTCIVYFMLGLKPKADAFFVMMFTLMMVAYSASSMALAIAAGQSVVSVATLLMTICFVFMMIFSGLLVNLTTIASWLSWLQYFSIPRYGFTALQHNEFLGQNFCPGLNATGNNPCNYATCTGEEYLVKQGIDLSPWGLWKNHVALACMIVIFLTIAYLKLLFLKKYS

With `CC(=O)OC[C@H]1O[C@@](COC(C)=O)(O[C@H]2O[C@H](COC(C)=O)[C@@H](OC(C)=O)[C@H](OC(C)=O)[C@H]2OC(C)=O)[C@@H](OC(C)=O)[C@@H]1OC(C)=O`, the compound was called inactive in [1], in [2], in assay [3], in [4], in assay [5] and in [6]. Besides, the outcome (in assay [7]; in [8]; in [9]; in [10]; in the assay with BCL2L11 (gene 10018); in [11]) was inactive. In addition, the result (in assay [12]; in assay [13]; with Caspase-3 (Homo sapiens); in assay [14]; in assay [15]; in [16]) was inactive. For the same compound, the compound was called inactive in assay [17] and in assay [18].
What is called AC50 is the concentration at which the activity in the assay is half-maximal. With `O=C(O)c1cc(N=Nc2ccc(S(=O)(=O)Nc3ccccn3)cc2)ccc1O`, the result in assay [1], in [2], in [3], in [4], in [5] and in assay [6] was inactive. Also, the compound was classed as inactive (in assay [7]; in assay [8]; in assay [9]; in [10]; with BCL2L11 (gene 10018); in assay [11]). Also, the result (in assay [12]; in [13]; in the assay with Caspase-3 (Homo sapiens); in assay [14]; in assay [17]; in [18]) was inactive. Also, the AC50 in assay [15] is 75.7 µM (active).
Turning to `CC/C(=C\C(=N/O)C(N)=O)C(C)[N+](=O)[O-]` (centres undefined), the compound was called inactive in [1], in assay [2], in assay [3], in assay [4], in [5] and in [6]. Further, the result (in assay [7]; in assay [8]; in assay [9]; in [10]; with BCL2L11 (gene 10018); in assay [11]) was inactive. For the same compound, the compound was classed as inactive (in [12]; in assay [13]; in the assay with Caspase-3 (Homo sapiens); in assay [14]; in assay [16]; in assay [17]). Further, the result in assay [18] was inactive. In assay [15], the AC50 is 26.5 µM (active).
